Assay [1] is described as follows: ATG_DR4_LXR_CIS: Attagene CIS-FACTORIAL HepG2 Assay for human Liver X Receptor (LXR), DR4 submotif (AID 2282929). Particulars: HepG2 Attagene DR4 cis-reporter, mRNA transcription; actives raise or lower the signal. In outline: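 Endogenous factor activity at a DR4 cis-element is read as reporter mRNA in transiently transfected HepG2 cells. Exposure lasts 24 h; transcripts are amplified, fluorescently labelled and sized by capillary electrophoresis, with DMSO as baseline.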

A short description of assay [2]: ATG_AP_1_CIS: Attagene CIS-FACTORIAL HepG2 Assay for human Activator Protein 1 (AP-1) (AID 2282931). Particulars: HepG2 Attagene cis-factorial AP-1 reporter mRNA; actives raise or lower the signal. Summed up:
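Fluorescence of labelled PCR fragments separated by capillary electrophoresis gives reporter mRNA levels. HepG2 with transfected cis-regulated reporter units, 24 h exposure; DMSO serves as baseline for bidirectional curve fits.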

Assay [3] can be described thus: ATG_AP_2_CIS: Attagene CIS-FACTORIAL HepG2 Assay for human Activator Protein 2 (AP-2) (AID 2282932). Particulars: HepG2 AP-2 cis-reporter, Attagene transcription factor profiling; actives raise or lower the signal. Summed up: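 Cells (HepG2) transfected with promoter-driven reporter constructs, treated 24 h. Total RNA reverse-transcribed, reporter cDNA PCR-amplified, FAM-labelled by primer extension, digested, resolved by capillary electrophoresis. Activity fitted both directions versus DMSO.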

The nature of assay [4]: ATG_BRE_CIS: Attagene CIS-FACTORIAL HepG2 Assay for human Bone Morphogenetic Protein (BMP) Response Element (BRE) (AID 2282933). Particulars: HepG2 BMP response element reporter, Attagene transcription factor profiling; actives raise or lower the signal. Summed up:
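HepG2 cells transiently transfected with multiplexed cis-element reporter units were dosed with chemical for 24 h. Reporter mRNA was measured by RT-PCR with fluorescent labelling, HpaI digestion and capillary electrophoresis; bidirectional fitting relative to DMSO.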

Assay [5] deals with Retinoic acid receptor alpha (Homo sapiens) (UniProt P10276). In words: ATG_DR5_RAR_CIS: Attagene CIS-FACTORIAL HepG2 Assay for human Retinoic Acid Receptor Alpha (RARE), DR5 submotif (AID 2282934). Particulars: HepG2 Attagene cis-factorial RARE DR5 reporter, mRNA; actives raise or lower the signal. Summed up:
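Transfected HepG2 reporter cells are exposed to chemicals for 24 h. Then RNA is extracted and the DR5 element reporter transcript is measured by RT-PCR and capillary electrophoresis, with bidirectional curve fitting relative to DMSO.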

For assay [6], the target named is Transcription factor E2F1 (Homo sapiens) (UniProt Q01094). The assay is described as follows: ATG_E2F_CIS: Attagene CIS-FACTORIAL HepG2 Assay for human E2F Transcription Factor 1 (AID 2282935). Particulars: HepG2 Attagene cis-reporter, E2F reporter RNA transcripts; actives raise or lower the signal. In outline: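 First, HepG2 cells were transfected with reporter transcription units. Next, they were dosed for 24 h. Then RNA was isolated, converted to cDNA, PCR-amplified, FAM-labeled, HpaI-digested and analyzed by capillary electrophoresis.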
Transcription factor E2F1 (Homo sapiens), sequence (Q01094 whole entry, looked up): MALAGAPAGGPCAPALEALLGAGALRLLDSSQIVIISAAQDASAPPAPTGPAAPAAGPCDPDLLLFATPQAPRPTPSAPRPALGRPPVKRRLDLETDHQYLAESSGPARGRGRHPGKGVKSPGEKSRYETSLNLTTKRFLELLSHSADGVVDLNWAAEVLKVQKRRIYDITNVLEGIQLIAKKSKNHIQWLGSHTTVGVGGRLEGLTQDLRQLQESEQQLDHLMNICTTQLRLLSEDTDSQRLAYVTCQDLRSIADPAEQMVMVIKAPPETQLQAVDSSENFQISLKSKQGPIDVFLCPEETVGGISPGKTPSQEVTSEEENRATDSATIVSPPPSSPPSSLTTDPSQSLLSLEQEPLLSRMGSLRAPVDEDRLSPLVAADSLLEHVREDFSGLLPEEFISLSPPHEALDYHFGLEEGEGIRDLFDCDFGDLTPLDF

Assay [7] in a line: ATG_E_Box_CIS: Attagene CIS-FACTORIAL HepG2 Assay for human Enhancer Box (E-box) (AID 2282936). Particulars: HepG2 E-box cis-reporter transcription, actives raise or lower the signal. Summed up: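 Endogenous transcription factor activity was sensed in human HepG2 liver cells through transfected cis-promoter reporter units. After 24 h of dosing, total RNA was reverse-transcribed and reporter cDNA resolved by capillary electrophoresis.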

Assay [8] is described as follows: ATG_M_61_CIS: Attagene CIS-FACTORIAL HepG2 Assay for M61 Transcription Factor (Internal Marker) (AID 2282937). Particulars: HepG2 Attagene CIS-FACTORIAL M61 internal marker reporter; actives raise or lower the signal. Summed up:
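This endpoint serves as an internal background control within a multiplexed HepG2 cis-reporter panel. Cells are exposed for 24 h; reporter mRNA is amplified, fluorescently labelled and sized by capillary electrophoresis, with DMSO as negative control.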

Assay [9] is described as follows: ATG_EGR_CIS: Attagene CIS-FACTORIAL HepG2 Assay for human Early Growth Response 1 (EGR1) (AID 2282938). Particulars: HepG2 Attagene CIS-FACTORIAL EGR reporter mRNA; actives raise or lower the signal. Summed up:
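HepG2, transient MRTU transfection (cis promoters), 24 h compound. RNA → RT (oligo-dT) → PCR → 6-FAM labelling → HpaI cut → CE fluorescence. Bidirectional fit, DMSO baseline.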

Assay [10] can be described thus: ATG_M_19_CIS: Attagene CIS-FACTORIAL HepG2 Assay for M19 Transcription Factor (Internal Marker) (AID 2282939). Particulars: HepG2 Attagene CIS-FACTORIAL M19 internal marker reporter; actives raise or lower the signal. Summed up: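 HepG2 cells transiently transfected with cis-regulated multiple reporter transcription units were dosed for 24 h; reporter mRNA was quantified by RT-PCR, 6-FAM primer-extension labelling, HpaI digestion and capillary electrophoresis, with bidirectional fitting against DMSO baseline.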

Assay [11] in a line: ATG_ERE_CIS: Attagene CIS-FACTORIAL HepG2 Assay for Estrogen Response Element (ERE) (AID 2282940). Particulars: HepG2 ERE cis-reporter, Attagene RNA transcript; actives raise or lower the signal. Summed up: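 HepG2 cells transiently transfected with cis-promoter-driven multiplexed reporter transcription units report endogenous TF activity. After 24 h compound exposure, reporter mRNA is quantified by RT-PCR with capillary electrophoresis fluorescence; bidirectional fitting versus DMSO baseline.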

A short description of assay [12]: ATG_Ets_CIS: Attagene CIS-FACTORIAL HepG2 Assay for human Erythroblast Transformation Specific (ETS) (AID 2282941). Particulars: HepG2 ETS cis-reporter transcription, actives raise or lower the signal. In outline:
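Bidirectional fit versus DMSO of reporter mRNA signal, detected by RT-PCR and capillary electrophoresis in HepG2 cells transiently transfected with cis-element reporters and dosed 24 h.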

For assay [13], the target named is Hepatocyte nuclear factor 3-beta (Homo sapiens) (UniProt Q9Y261). In words: ATG_FoxA2_CIS: Attagene CIS-FACTORIAL HepG2 Assay for human Forkhead box A2 (FOXA2) (AID 2282942). Particulars: HepG2 cis-reporter transcription factor activity, 24 h; actives raise or lower the signal. In outline:
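Cells: HepG2, transient multiplex reporter transfection. Exposure 24 h. Detection: reporter-specific RT-PCR, fluorescent labelling, restriction digest, capillary electrophoresis. Analysis: bidirectional curve fit, DMSO as negative control.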

A short description of assay [14]: ATG_FoxO_CIS: Attagene CIS-FACTORIAL HepG2 Assay for human Forkhead box O (FoxO) (AID 2282943). Particulars: HepG2 Attagene cis-reporter, FoxO element, mRNA; actives raise or lower the signal. In outline: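 24 h chemical exposure, HepG2 with transient cis-MRTU transfection. RNA extraction, oligo(dT) RT, reporter-specific PCR, primer-extension labelling, HpaI digestion, CE fragment analysis; bidirectional fit, DMSO baseline.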

The nature of assay [15]: ATG_GATA_CIS: Attagene CIS-FACTORIAL HepG2 Assay for human GATA Binding Protein (AID 2282944). Particulars: HepG2 GATA cis-element reporter, Attagene multiplex mRNA; actives raise or lower the signal. Summed up: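 HepG2 cells transiently transfected with multiplexed cis-element reporter units reflecting endogenous transcription factor activity; reporter mRNA measured after 24 h dosing by RT-PCR, 6-FAM labeling, HpaI digestion and capillary electrophoresis. Bidirectional fitting versus DMSO baseline.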

Assay [16] can be described thus: ATG_GLI_CIS: Attagene CIS-FACTORIAL HepG2 Assay for human Zinc Finger Protein GLI1 (AID 2282945). Particulars: HepG2, Attagene cis-factorial reporter mRNA, GLI element; actives raise or lower the signal. Summed up: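 HepG2 cells transiently transfected with cis-promoter multiplexed reporter units report endogenous transcription factor activity. After 24 h chemical exposure, reporter mRNA was quantified by RT-PCR, 6-FAM labelling, HpaI digestion and capillary electrophoresis, with bidirectional fitting against DMSO.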

The target in assay [17] is Bile acid receptor (Homo sapiens) (UniProt Q96RI1). The assay is described as follows: ATG_IR1_CIS: Attagene CIS-FACTORIAL HepG2 Assay for human Nuclear Receptor Subfamily 1 Group H Member 4 (NR1H4), IR1 submotif (AID 2282946). Particulars: IR1 reporter transcription, actives raise or lower the signal. In outline: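 Readout: reporter transcript levels by RT-PCR with fluorescent capillary electrophoresis, from HepG2 cells transiently transfected with multiplexed cis-regulated reporters and dosed 24 h. Gain- or loss-of-signal fitted versus DMSO negative control.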
Bile acid receptor (Homo sapiens), sequence (Q96RI1 whole entry, looked up): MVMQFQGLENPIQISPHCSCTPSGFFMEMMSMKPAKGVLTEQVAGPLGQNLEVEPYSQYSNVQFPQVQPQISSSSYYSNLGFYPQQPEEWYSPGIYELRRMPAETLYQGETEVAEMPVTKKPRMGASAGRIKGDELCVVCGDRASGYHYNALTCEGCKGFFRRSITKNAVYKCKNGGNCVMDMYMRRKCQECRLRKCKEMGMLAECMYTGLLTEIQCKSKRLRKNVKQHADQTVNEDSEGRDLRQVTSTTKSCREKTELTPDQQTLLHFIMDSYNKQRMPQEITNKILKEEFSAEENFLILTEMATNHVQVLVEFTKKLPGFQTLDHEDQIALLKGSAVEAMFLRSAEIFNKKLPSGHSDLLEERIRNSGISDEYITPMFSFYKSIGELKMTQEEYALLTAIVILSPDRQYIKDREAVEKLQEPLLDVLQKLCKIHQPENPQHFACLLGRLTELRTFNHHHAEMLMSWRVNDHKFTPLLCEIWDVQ

Assay [18] in a line: ATG_ISRE_CIS: Attagene CIS-FACTORIAL HepG2 Assay for human Interferon Regulatory Factor 1 (IRF1) binding to an Interferon-Stimulated Response Element (ISRE) (AID 2282948). Particulars: HepG2 ISRE cis-reporter (Attagene), mRNA transcription readout; actives raise or lower the signal. In outline: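 Uses HepG2 liver cells transfected with cis-regulated reporters and measures mRNA 24 h post-dosing through RT-PCR, primer-extension labelling and capillary electrophoresis, with DMSO as negative control.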

The target in assay [19] is Aryl hydrocarbon receptor (Homo sapiens) (UniProt P35869). The assay is described as follows: ATG_Ahr_CIS: Attagene CIS-FACTORIAL HepG2 Assay for human Aryl Hydrocarbon Receptor (Ahr) (AID 2282930). Particulars: HepG2 AhR cis-factorial reporter transcription; actives raise or lower the signal. In outline: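 Following 24 h of chemical dosing, transfected HepG2 liver cells with cis-driven reporter units were lysed for RNA; reporter mRNA was quantified via RT-PCR and capillary electrophoresis, and responses fitted bidirectionally from DMSO.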
Aryl hydrocarbon receptor (Homo sapiens), sequence (P35869 whole entry, looked up): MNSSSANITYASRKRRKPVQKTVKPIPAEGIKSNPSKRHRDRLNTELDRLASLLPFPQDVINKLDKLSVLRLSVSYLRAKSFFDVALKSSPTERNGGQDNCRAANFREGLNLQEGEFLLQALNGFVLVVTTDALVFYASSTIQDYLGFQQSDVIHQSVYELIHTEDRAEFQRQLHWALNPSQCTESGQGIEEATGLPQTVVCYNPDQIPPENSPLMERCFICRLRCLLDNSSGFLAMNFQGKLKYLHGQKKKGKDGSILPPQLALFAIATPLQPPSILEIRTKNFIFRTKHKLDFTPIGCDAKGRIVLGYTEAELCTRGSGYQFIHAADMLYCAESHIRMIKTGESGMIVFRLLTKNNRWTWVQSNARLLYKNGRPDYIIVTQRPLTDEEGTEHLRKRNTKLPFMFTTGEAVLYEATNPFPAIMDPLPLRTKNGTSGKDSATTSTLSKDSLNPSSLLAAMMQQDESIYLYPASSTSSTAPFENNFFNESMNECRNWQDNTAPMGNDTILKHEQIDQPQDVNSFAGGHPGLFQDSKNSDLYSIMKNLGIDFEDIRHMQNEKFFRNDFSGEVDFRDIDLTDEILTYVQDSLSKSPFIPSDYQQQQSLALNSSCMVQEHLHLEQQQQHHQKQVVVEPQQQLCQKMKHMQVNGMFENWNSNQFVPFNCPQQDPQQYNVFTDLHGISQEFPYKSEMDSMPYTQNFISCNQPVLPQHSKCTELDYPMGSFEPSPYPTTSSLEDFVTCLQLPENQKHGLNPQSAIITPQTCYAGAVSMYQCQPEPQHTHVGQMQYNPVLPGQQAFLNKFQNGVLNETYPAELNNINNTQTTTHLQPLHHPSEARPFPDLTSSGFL

A short description of assay [20]: ATG_GRE_CIS: Attagene CIS-FACTORIAL HepG2 Assay for human Glucocorticoid Response Elements (GRE) (AID 2282947). Particulars: HepG2 GRE cis-reporter, Attagene multiplex mRNA; actives raise or lower the signal. In outline:
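Cells (HepG2) bearing transfected cis-promoter reporter transcription units were treated with chemical for 24 hours. Reporter mRNA was measured via RT-PCR with capillary electrophoresis, and activity was fitted in both directions relative to DMSO.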

Activity calls are given as the source filed them. How the source made its calls: active means hit-call score of the fitted dose curve at least 0.9, where 1 is the maximum; inactive means score below 0.9.

Hepatocyte nuclear factor 3-beta (Homo sapiens), sequence (Q9Y261 whole entry, looked up): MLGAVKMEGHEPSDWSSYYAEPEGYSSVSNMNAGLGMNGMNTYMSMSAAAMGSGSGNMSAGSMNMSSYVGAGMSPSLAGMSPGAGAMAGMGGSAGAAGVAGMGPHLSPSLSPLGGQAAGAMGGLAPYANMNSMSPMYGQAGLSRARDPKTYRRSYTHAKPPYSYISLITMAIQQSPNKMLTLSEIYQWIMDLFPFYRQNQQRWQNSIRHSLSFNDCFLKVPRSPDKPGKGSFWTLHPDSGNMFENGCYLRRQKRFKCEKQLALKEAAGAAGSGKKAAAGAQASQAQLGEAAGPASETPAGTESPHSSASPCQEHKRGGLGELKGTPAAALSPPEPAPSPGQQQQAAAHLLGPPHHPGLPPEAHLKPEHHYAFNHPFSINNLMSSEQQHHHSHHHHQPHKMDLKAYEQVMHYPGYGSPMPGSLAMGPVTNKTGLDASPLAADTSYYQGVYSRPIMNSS
Retinoic acid receptor alpha (Homo sapiens), sequence (P10276 whole entry, looked up): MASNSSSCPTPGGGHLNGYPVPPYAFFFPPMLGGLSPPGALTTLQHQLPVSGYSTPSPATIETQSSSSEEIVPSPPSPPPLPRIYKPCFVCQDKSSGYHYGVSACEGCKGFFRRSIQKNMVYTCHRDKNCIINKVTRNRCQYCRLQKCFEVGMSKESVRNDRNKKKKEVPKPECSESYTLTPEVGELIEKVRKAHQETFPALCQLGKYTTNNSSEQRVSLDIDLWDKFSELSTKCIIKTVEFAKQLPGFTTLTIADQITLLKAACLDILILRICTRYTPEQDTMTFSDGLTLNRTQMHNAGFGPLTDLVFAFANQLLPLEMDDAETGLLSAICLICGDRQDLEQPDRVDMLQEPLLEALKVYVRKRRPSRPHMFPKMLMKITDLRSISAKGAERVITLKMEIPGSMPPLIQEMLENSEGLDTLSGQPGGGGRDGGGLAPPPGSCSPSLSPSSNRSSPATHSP

`C1CCC(C2CCCCC2)CC1`: the outcome in assay [1], in assay [2], in assay [3], in [4], in assay [5] and in assay [6] was inactive. Further, the outcome in [7], in [8], in assay [9], in [10], in [11] and in [12] was inactive. Besides, the compound was classed as inactive in [13], in [14], in assay [15], in [16], in [17] and in assay [18].

Take `Oc1cc(Cl)c(Cl)cc1Cl`: the outcome in assay [1], in [19], in assay [3], in assay [6], in assay [7] and in [8] was inactive. For the same compound, the result in [10], in [13], in assay [14], in [15], in assay [16] and in assay [18] was inactive. For the same compound, the AC50 is 25.9 µM (active) in assay [2], 26.8 µM (active) in assay [4] and 66.6 µM (active) in [9].

As to `NC(=O)CCl`, the call in assay [1], in [19], in assay [2], in [3], in [4] and in assay [7] was inactive. The result in assay [9], in [10], in [12], in assay [13], in assay [14] and in assay [15] was inactive. Also, the outcome in assay [16], in assay [17], in assay [20] and in [18] was inactive.

In the case of `CCCCOP(=O)(CCCC)OCCCC`, the call in assay [1], in [19], in [2], in assay [3], in [4] and in assay [6] was inactive. Further, the result in assay [7], in assay [8], in assay [9], in [10], in assay [12] and in assay [13] was inactive. The outcome in [14], in [15], in [16], in assay [17], in [20] and in [18] was inactive.

In general, AC50 refers to the concentration giving half of the maximal activity seen.

Source of the values: PubChem BioAssay (EPA / NIEHS).
